Results published in PubChem BioAssay (NCATS).
Values joined by “and” are separate entries in the source; they are usually repeats but may differ in a detail not shown here. Identical values can stand only once. Inconclusive results are not listed. The source holds several records for some structures; these can differ, active in one and inactive in another. Active and inactive are the calls of the source. Calls come from the whole dose curve; as a rule, active = well fitted curve in the direction sought with a large enough effect; inconclusive = small, poorly fitted or top-dose-only effect, or another doubt; inactive = no such curve, though single readings can be large; an effect the other way counts as inactive or inconclusive.

Experiments:
Es-2 = experiment: Primary qHTS to identify gynecologic anti-cancer compounds using libraries of approved drugs and bioactive compounds (AID 1345084); conditions: Gynecologic cancer cell panel viability, ATPlite luminescence, 48 h; series mostly up to 57.5 µM; note: nearly all actives have a fitted effect of over 55% in size
How it was run: (§1)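 Cytotoxicity screen measuring ATP content by luciferase luminescence. Each compound is applied at five concentrations for 48 h at 37 C with 5% CO2.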

HeLa = experiment: as above; conditions: Gynecologic cancer cell panel viability, ATPlite luminescence, 48 h; series mostly up to 57.5 µM
How it was run: as §1

Hek293T = experiment: as above; conditions: Gynecologic cancer cell panel viability, ATPlite luminescence, 48 h, control line for the selectivity index; series mostly up to 57.5 µM
How it was run: as §1

JEG-3 = experiment: as above; conditions: Gynecologic cancer cell panel viability, ATPlite luminescence, 48 h; series mostly up to 57.5 µM
How it was run: as §1

OV90 = experiment: as above; conditions: Gynecologic cancer cell panel viability, ATPlite luminescence, 48 h; series mostly up to 57.5 µM
How it was run: as §1

PA-1 = experiment: as above; conditions: Gynecologic cancer cell panel viability, ATPlite luminescence, 48 h; series mostly up to 57.5 µM
How it was run: as §1

SKOV3 = experiment: as above; conditions: Gynecologic cancer cell panel viability, ATPlite luminescence, 48 h; series mostly up to 57.5 µM
How it was run: as §1

Tov-21-G = experiment: as above; conditions: Gynecologic cancer cell panel viability, ATPlite luminescence, 48 h; series mostly up to 57.5 µM
How it was run: as §1

Tov112D = experiment: as above; conditions: Gynecologic cancer cell panel viability, ATPlite luminescence, 48 h; series mostly up to 57.5 µM
How it was run: as §1

[1] = Drug repurposing screens with cells derived from glioblastoma tumor samples (AID 1345199); conditions: GBM patient neurospheres viability, ATP luminescence, 48 h; note: nearly all actives have a fitted effect of over 40% in size; note: potency is the fitted concentration of half-maximal effect
How it was run: (§2)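 Four patient lines of CD133+ GBM neurospheres were screened at several concentrations; hits were retested in those lines plus three slower-growing GBM lines, using 48-hour treatment and ATP-based viability.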

astro = experiment: as above; conditions: viability, ATP luminescence, 48 h; series mostly up to 45.9 µM
How it was run: as §2

[2] = at 45.9 µM (top of the series), tumour line B
[3] = at 46.1 µM (top of the series), tumour line C
[4] = at 45.9 µM (top of the series), tumour line D
[5] = at 46 µM (top of the series), tumour line A
[6] = at 20 µM (top of the series), tumour line C
[7] = at 21.2 µM (top of the series), tumour line B
[8] = at 21.2 µM (top of the series), tumour line D
[9] = at 21.3 µM (top of the series), tumour line A
% is set by controls: 0 for no effect and ±100 for the full control effect.

c1ccc(-c2nc[nH]c2-c2ccccc2)cc1
inactive: Potency (Es-2) | Potency (HeLa) | Potency (Hek293T) | Potency (JEG-3) | Potency (OV90) | Potency (PA-1) | Potency (SKOV3) | Potency (Tov-21-G) | Potency (Tov112D) | activity, negative = cell killing [1, 2] -16.2%

CN(Cc1ccc(C(C)(C)C)cc1)Cc1cccc2ccccc12
inactive: Potency (Es-2) | Potency (HeLa) | Potency (Hek293T) | Potency (JEG-3) | Potency (OV90) | Potency (PA-1) | Potency (SKOV3) | Potency (Tov-21-G) | Potency (Tov112D) | activity, negative = cell killing [1, 2] -23.3% | activity, negative = cell killing [1, 3] -13.6% and -21.7% | Potency (astro)
active: Potency ([1]; tumour line A) 22.4 µM | Potency ([1]; tumour line B) 12.6 µM | Potency ([1]; tumour line D) 22.4 µM

COc1ccc(CCN(C)CCCN2CCc3cc(OC)c(OC)cc3CC2=O)cc1OC
active: Potency ([1]; tumour line A) 28.2 µM
inactive: Potency (Es-2) | Potency (HeLa) | Potency (Hek293T) | Potency (JEG-3) | Potency (OV90) | Potency (PA-1) | Potency (SKOV3) | Potency (Tov-21-G) | Potency (Tov112D) | activity, negative = cell killing [1, 2] -2.1% | activity, negative = cell killing [1, 4] -12.6% | activity, negative = cell killing [1, 3] -18% | Potency (astro)

NCc1ccccc1Sc1ccccc1CO
active: Potency ([1]; tumour line A) 35.5 µM
inactive: Potency (Es-2) | Potency (HeLa) | Potency (Hek293T) | Potency (JEG-3) | Potency (OV90) | Potency (PA-1) | Potency (SKOV3) | Potency (Tov-21-G) | Potency (Tov112D) | activity, negative = cell killing [1, 2] -12.4% | activity, negative = cell killing [1, 4] -24% | activity, negative = cell killing [1, 3] -18% | Potency (astro)

COc1ccc(CN(CCN(C)C)c2ncccn2)cc1
inactive: Potency (Es-2) | Potency (HeLa) | Potency (Hek293T) | Potency (JEG-3) | Potency (OV90) | Potency (PA-1) | Potency (SKOV3) | Potency (Tov-21-G) | Potency (Tov112D) | activity, negative = cell killing [1, 2] -6.69% | activity, negative = cell killing [1, 3] -7.28%

CC(=O)Nc1ccc(OC(=O)c2ccccc2OC(C)=O)cc1
inactive: Potency (Es-2) | Potency (HeLa) | Potency (Hek293T) | Potency (JEG-3) | Potency (OV90) | Potency (PA-1) | Potency (SKOV3) | Potency (Tov-21-G) | Potency (Tov112D) | activity, negative = cell killing [1, 2] -12.4% | activity, negative = cell killing [1, 4] -13.4% | activity, negative = cell killing [1, 5] -15.3% | activity, negative = cell killing [1, 3] -16.9% | Potency (astro)

Clc1cccc(C(c2ccc3nc[nH]c3c2)n2ccnc2)c1 (configuration not stated)
inactive: Potency (Es-2) | Potency (HeLa) | Potency (Hek293T) | Potency (JEG-3) | Potency (OV90) | Potency (PA-1) | Potency (SKOV3) | Potency (Tov-21-G) | Potency (Tov112D)

COc1ccc2c(c1)c1c3n2CCN(C)C3=NCC1
inactive: Potency (Es-2) | Potency (HeLa) | Potency (Hek293T) | Potency (JEG-3) | Potency (OV90) | Potency (PA-1) | Potency (SKOV3) | Potency (Tov-21-G) | Potency (Tov112D) | activity, negative = cell killing [1, 2] -1.83% | activity, negative = cell killing [1, 4] -7.29% | activity, negative = cell killing [1, 3] -23.1% | Potency (astro)
active: Potency ([1]; tumour line A) 12.6 µM

FC(F)(F)C(F)(F)C(F)(F)C(F)(F)C(F)(F)C(F)(F)C(F)(F)C(F)(F)Br
inactive: Potency (Es-2) | Potency (HeLa) | Potency (Hek293T) | Potency (JEG-3) | Potency (OV90) | Potency (PA-1) | Potency (SKOV3) | Potency (Tov-21-G) | Potency (Tov112D) | activity, negative = cell killing [1, 2] -8.68% | activity, negative = cell killing [1, 4] -7.68% | activity, negative = cell killing [1, 5] -17.2% | activity, negative = cell killing [1, 3] 5.77% | Potency (astro)

CN(CCCN1c2ccccc2CCc2ccccc21)CC(=O)c1ccc(Cl)cc1
inactive: Potency (Es-2) | Potency (HeLa) | Potency (Hek293T) | Potency (JEG-3) | Potency (OV90) | Potency (PA-1) | Potency (SKOV3) | Potency (Tov-21-G) | Potency (Tov112D)

CCC1NC(=O)c2cc(S(N)(=O)=O)c(Cl)cc2N1 (configuration not stated)
inactive: Potency (Es-2) | Potency (HeLa) | Potency (Hek293T) | Potency (JEG-3) | Potency (OV90) | Potency (PA-1) | Potency (SKOV3) | Potency (Tov-21-G) | Potency (Tov112D) | activity, negative = cell killing [1, 6] -6.38% | activity, negative = cell killing [1, 7] -2.62% | activity, negative = cell killing [1, 8] -14.7% | activity, negative = cell killing [1, 9] -12.3% | Potency (astro)

CCCCCCCCCCCCSCCOCCO
active: Potency ([1]; tumour line A) 35.5 µM
inactive: Potency (Es-2) | Potency (HeLa) | Potency (Hek293T) | Potency (JEG-3) | Potency (OV90) | Potency (PA-1) | Potency (SKOV3) | Potency (Tov-21-G) | Potency (Tov112D) | activity, negative = cell killing [1, 2] -1.92% | activity, negative = cell killing [1, 4] -19.1% | activity, negative = cell killing [1, 3] 9.86% | Potency (astro)

C#C[C@]1(O)CC[C@H]2[C@@H]3CCc4cc(OC)ccc4[C@H]3CC[C@@]21C
inactive: Potency (Es-2) | Potency (HeLa) | Potency (Hek293T) | Potency (JEG-3) | Potency (OV90) | Potency (PA-1) | Potency (SKOV3) | Potency (Tov-21-G) | Potency (Tov112D) | activity, negative = cell killing [1, 2] -27.2% | activity, negative = cell killing [1, 3] -5.96%
active: Potency ([1]; tumour line A) 39.8 µM

CCCc1ncc(C[n+]2ccccc2C)c(N)n1
inactive: Potency (Es-2) | Potency (HeLa) | Potency (Hek293T) | Potency (JEG-3) | Potency (OV90) | Potency (PA-1) | Potency (SKOV3) | Potency (Tov-21-G) | Potency (Tov112D) | activity, negative = cell killing [1, 6] 11.7% | activity, negative = cell killing [1, 7] -1.46% | activity, negative = cell killing [1, 8] -1.64% | activity, negative = cell killing [1, 9] -22.4% | Potency (astro)

CCN1CCN(C(=O)N[C@@H](C(=O)N[C@@H]2C(=O)N3C(C(=O)O)=C(CSc4nnnn4C)CS[C@H]23)c2ccc(O)cc2)C(=O)C1=O
inactive: Potency (Es-2) | Potency (HeLa) | Potency (Hek293T) | Potency (JEG-3) | Potency (OV90) | Potency (PA-1) | Potency (SKOV3) | Potency (Tov-21-G) | Potency (Tov112D) | activity, negative = cell killing [1, 2] -8.4% | activity, negative = cell killing [1, 4] 9.51% | activity, negative = cell killing [1, 5] -15% | activity, negative = cell killing [1, 3] 0.963% | Potency (astro)
